Measured values published in the supplement of paper PMC10338343.
± gives the standard deviation.

What follows are sequences tested on MILI (PIWIL2) piRISC loaded with L1MC piRNA (26 nt) (assay: pre-steady-state target cleavage rate (min^-1); guide: L1MC piRNA 5'p-UAACUAAAUACUAUGCAAGCUGUAGG; MIWI and MILI are mouse PIWI proteins and EfPiwi is from a freshwater sponge; tags in brackets are library labels; higher = faster piRNA-guided slicing of the target). Details: auxiliary factor: 500 nM mouse GTSF1.
Procedure, shortened: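 At 33 °C in HEPES–potassium acetate buffer, a transcribed, DNA-blocked target RNA library […] was exposed for 0–8 or 0–960 min to 1 nM active affinity-purified piRISC carrying a single synthetic guide, with or without 500 nM GTSF1 partner protein. Uncleaved targets were sequenced and normalised to depth and to weakly complementary targets. With three trials pooled and k3 capped at 0.0001 min^-1, a burst-and-steady-state fit produced the pre-steady-state cleavage rate.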
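Note: 1 nM active piRISC with 0.1 nM target library at 33 °C single turnover.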

Sequence	pre-steady-state target cleavage rate
UCCUCCUACAGCUUGCAUUCUAUUUAGAAA	0.0122 ± 0.0056
UCCUGGAUGUGCAACCAUAGUAUUUAGUAA	0.00554 ± 0.0027
UCCUGGAACUGCUUGCAUAGUAUUUACAAA	0.0945 ± 0.022
UCCUGGAUCACGUUGCAUAGUAUUUAGUAA	0.18 ± 0.024
UCCUGGUACAGCUUGCAUAGUUUUUUCAAA	0.0153 ± 0.0075
UCCUGGAUGUGCUUGCAUAGUAUAAUGUUA	0.081 ± 0.022
UCCUGGAUGUCCUUGCAAAGUUUUUAGUUA	0.0117 ± 0.0048
UCCUGGAUGUGCUUGGUUAGUAUUUAGUUA	0.0978 ± 0.017
UCCUGGUACAGCUUGCAUUGAAUUUAGUUA	0.047 ± 0.015
UCCUGGUACAGCUUGCAUUGUAUUUAGUAA	0.112 ± 0.024
UCCUGGAUCAGCAUGCAUAGAAUUUAGUUA	0.0386 ± 0.0077
UCCUGGAUGUGCUUGCAUAGUAUUUAUUUA	0.0305 ± 0.011
UCCUGGAUGAGCUUGCAUAGAUUUUAGUUA	0.0099 ± 0.0044
UCCUCCUACAGCUUCGUUAGUAUUUAGUAA	0.186 ± 0.026
UCCUGGAUGAGCUUGCUUAGUAUAUAGUUA	0.103 ± 0.02
UCCUGGAUCAGCUAGCAUAGUUUUUAGUUA	0.0366 ± 0.0073
UCCUCCUACACCUUGCAUUGUAUUUAGUUA	0.184 ± 0.021
UCCUCCUACAGCUUGGUAAGUAUUUAGUAA	0.155 ± 0.025
UCCUGCUACAGGUUGCAUAGUAUUAAGUUA	0.208 ± 0.034

Sequence	pre-steady-state target cleavage rate
UCCUGGAUGUCGAUGCAUAGUUAUUAGUUA	0.00565 ± 0.0033
UCCUGGAACAGGUUGCAUAGUAUUUACAAA	0.0582 ± 0.013
UCCUGGAACAGCUUGCAUAGGAUUUAGUUA	0.00777 ± 0.0035
UCCUGGAACAGCUUGCAAAGUUUUUAGUUA	0.0201 ± 0.0064
UCCUCCUAUCAGCUUGCAUAGUAUUUAGUUA	0.322 ± 0.015
UCCUGCUACUCGUUGCAUAGUAUUUACAAA	0.0703 ± 0.016
UCCUGGUACAGCUUGCAUAGAUUUUAGUUA	0.0355 ± 0.0097
UCCUGGAUGUCCUUGCAUAGAAUAUAGUUA	0.00487 ± 0.0038
UCCUGGAUCAGCUACGAUAGUAUUUAGUUA	0.0475 ± 0.0093
UCCUGGAUGUCGUUUCAUAGUAUUUAGUUA	0.0434 ± 0.0083
UCCUGGAUGUGCAACCAUAGUAUUUAGUUA	0.0128 ± 0.0042
UCCUGGAUCAGCUUCCUUAGUAUUUAGUUA	0.122 ± 0.018
UCCUGGAUGAGGUUGCAUAGUAUAUAGUUA	0.163 ± 0.04
UCCUGGAUGUCGAUGGAUAGUAUUUUGUUA	0.00767 ± 0.0043
UCCUGGAACAGCAUGCAUAGUAUUUUCAAA	0.066 ± 0.018
UCCUGGAACAGCUUGCAUAGUAUUUAUUA	0.046 ± 0.014
UCCUGGUACAGCUUGCAAAGAAUUUAGUUA	0.00951 ± 0.0059
UCCUGCUAGUCCUUGCAUAGUAUUUACAAA	0.0056 ± 0.004
